Laboratory results: article PMC7862700, “An all-to-all approach to the identification of sequence-specific readers for epigenetic DNA modifications on cytosine”

Assays:
Assay in all cases: DAPPL (digital affinity profiling via proximity ligation, sequencing); 10 mM Tris-HCl pH 7.5, 50 mM NaCl, 1 mM DTT, 4% glycerol, room temperature, 30 min; GST-TFs on glutathione beads, 16-mer random dsDNA library, 0.1% formaldehyde crosslink after washing; high values mean tight binding
FLI1 = target: T1, FLI1 (Homo sapiens, UniProt Q01543 1-452); conditions: protein: recombinant; tags: N-terminal GST; dsDNA, one strand shown
T1 sequence: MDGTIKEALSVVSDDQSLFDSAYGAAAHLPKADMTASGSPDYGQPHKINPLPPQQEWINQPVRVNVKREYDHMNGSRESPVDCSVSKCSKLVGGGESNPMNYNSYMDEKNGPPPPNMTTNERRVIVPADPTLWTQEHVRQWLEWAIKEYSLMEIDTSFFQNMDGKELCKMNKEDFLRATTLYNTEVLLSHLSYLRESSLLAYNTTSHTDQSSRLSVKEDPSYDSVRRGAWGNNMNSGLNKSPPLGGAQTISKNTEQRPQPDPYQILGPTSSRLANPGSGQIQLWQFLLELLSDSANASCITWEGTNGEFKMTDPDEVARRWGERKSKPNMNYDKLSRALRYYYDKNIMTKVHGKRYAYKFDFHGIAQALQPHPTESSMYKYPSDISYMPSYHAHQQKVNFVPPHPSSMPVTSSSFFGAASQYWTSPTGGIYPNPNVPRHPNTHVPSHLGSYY
Summary of the method: (§1)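 Yeast served to express human transcription factors as GST fusions, which were then captured on glutathione beads and labelled with DNA barcodes. Pooled with a tag-only sample, they were incubated with 200 nmole of a 16-mer random double-stranded DNA library for 30 min at room temperature in Tris/NaCl/DTT/glycerol buffer, washed, crosslinked with 0.1% formaldehyde, ligated by proximity, amplified by PCR and sequenced. Dividing each hexamer's read frequency for a factor by its frequency for the tag-only sample gives the binding signal.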

ELK1 = target: T2, ELK1 (Homo sapiens, UniProt P19419 1-428); conditions: protein: recombinant; tags: N-terminal GST; dsDNA, one strand shown
T2 sequence: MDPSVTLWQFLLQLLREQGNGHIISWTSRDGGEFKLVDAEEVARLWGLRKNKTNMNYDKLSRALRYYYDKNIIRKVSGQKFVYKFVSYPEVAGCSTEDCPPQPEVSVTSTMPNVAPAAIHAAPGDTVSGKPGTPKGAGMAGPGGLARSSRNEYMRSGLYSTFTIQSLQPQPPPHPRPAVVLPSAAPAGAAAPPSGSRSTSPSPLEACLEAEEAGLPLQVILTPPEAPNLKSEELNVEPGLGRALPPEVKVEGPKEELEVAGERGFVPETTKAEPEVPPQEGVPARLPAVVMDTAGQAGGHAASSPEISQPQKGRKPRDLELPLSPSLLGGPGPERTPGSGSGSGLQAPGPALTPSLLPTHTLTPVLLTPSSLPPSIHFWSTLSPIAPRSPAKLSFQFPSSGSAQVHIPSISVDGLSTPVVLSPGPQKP
Summary of the method: as §1

GABPA = target: T3, GABPA (Homo sapiens, UniProt Q06546 1-454); conditions: protein: recombinant; tags: N-terminal GST; dsDNA, one strand shown
T3 sequence: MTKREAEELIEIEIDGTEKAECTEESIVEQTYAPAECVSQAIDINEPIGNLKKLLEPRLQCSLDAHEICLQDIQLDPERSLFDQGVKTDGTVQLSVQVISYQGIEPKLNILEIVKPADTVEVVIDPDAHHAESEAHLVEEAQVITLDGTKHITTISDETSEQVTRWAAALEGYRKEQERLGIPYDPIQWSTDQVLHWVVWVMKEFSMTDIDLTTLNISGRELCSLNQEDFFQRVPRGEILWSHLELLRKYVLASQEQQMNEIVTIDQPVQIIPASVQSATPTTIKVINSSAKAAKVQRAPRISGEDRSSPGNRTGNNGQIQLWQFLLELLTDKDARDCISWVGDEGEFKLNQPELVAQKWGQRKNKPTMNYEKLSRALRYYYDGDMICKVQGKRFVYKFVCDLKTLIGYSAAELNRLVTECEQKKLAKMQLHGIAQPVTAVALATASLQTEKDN
Summary of the method: as §1

ERG = target: T4, ERG (Homo sapiens, UniProt P11308 1-479); conditions: protein: recombinant; tags: N-terminal GST; dsDNA, one strand shown
T4 sequence: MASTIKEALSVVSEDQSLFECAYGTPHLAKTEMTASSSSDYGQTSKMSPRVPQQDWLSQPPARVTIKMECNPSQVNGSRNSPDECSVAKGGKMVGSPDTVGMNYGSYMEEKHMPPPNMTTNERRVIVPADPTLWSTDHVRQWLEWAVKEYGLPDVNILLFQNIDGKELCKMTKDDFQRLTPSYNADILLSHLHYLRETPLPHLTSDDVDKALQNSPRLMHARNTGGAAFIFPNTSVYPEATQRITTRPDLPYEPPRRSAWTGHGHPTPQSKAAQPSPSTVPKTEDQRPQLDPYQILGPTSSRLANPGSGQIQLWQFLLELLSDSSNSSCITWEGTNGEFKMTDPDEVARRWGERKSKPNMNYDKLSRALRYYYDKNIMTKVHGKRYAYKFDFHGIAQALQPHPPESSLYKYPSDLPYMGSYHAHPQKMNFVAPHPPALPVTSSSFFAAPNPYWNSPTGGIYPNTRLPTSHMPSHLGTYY
Summary of the method: as §1

ELF1 = ELF1 (Homo sapiens, UniProt P32519 1-619); conditions: protein: recombinant; tags: N-terminal GST; dsDNA, one strand shown
ELF1, sequence (P32519 whole entry): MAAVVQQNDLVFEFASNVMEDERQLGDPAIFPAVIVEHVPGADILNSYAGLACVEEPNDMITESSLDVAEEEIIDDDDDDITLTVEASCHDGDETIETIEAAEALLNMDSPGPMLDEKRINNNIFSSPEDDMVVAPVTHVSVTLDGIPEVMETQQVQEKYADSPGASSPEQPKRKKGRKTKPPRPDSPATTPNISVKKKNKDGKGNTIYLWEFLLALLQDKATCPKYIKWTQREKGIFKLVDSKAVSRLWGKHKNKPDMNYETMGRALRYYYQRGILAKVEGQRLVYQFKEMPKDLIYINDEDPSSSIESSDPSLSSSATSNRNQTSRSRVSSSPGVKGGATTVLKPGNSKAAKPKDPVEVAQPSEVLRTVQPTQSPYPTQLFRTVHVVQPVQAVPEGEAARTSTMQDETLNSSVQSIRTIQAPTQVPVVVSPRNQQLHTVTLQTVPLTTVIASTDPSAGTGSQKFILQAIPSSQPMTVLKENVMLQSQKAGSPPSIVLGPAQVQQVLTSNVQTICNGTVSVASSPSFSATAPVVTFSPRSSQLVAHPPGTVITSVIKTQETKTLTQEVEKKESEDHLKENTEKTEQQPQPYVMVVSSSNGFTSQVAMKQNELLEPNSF
Summary of the method: as §1

EHF = target: T5, EHF (Homo sapiens, UniProt Q9NZC4 1-300); conditions: protein: recombinant; tags: N-terminal GST; dsDNA, one strand shown
T5 sequence: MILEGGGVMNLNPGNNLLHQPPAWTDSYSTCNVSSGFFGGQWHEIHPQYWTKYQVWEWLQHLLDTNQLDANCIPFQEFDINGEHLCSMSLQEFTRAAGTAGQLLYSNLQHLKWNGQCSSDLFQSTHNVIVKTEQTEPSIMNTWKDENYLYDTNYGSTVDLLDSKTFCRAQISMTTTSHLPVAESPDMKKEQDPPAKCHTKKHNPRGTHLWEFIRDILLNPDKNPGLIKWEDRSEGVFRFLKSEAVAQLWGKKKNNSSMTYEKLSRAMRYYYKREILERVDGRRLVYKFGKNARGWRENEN
Summary of the method: as §1

SPIB = SPIB (Homo sapiens, UniProt Q01892 1-262); conditions: protein: recombinant; tags: N-terminal GST; dsDNA, one strand shown
SPIB, sequence (Q01892 whole entry): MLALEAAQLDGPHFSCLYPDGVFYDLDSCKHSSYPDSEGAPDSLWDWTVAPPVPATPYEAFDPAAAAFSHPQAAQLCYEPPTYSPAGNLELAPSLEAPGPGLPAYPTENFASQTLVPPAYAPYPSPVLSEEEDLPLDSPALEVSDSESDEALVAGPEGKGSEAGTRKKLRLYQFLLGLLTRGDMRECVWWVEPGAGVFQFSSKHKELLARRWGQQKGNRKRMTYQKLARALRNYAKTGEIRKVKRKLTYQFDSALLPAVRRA
Summary of the method: as §1

ELK3 = target: T6, ELK3 (Homo sapiens, UniProt P41970 1-407); conditions: protein: recombinant; tags: N-terminal GST; dsDNA, one strand shown
T6 sequence: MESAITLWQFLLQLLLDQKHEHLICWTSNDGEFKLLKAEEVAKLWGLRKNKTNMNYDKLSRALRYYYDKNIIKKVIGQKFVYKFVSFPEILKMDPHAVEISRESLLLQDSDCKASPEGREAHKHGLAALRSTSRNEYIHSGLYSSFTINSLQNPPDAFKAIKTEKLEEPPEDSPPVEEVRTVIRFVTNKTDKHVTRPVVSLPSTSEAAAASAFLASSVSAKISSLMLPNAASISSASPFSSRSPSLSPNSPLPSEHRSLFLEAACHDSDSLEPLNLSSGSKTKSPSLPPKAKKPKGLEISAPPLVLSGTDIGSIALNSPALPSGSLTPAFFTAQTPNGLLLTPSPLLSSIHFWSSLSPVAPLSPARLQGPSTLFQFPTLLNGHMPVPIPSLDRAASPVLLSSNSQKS
Summary of the method: as §1

FEV = target: T7, FEV (Homo sapiens, UniProt Q99581 1-238); conditions: protein: recombinant; tags: N-terminal GST; dsDNA, one strand shown
T7 sequence: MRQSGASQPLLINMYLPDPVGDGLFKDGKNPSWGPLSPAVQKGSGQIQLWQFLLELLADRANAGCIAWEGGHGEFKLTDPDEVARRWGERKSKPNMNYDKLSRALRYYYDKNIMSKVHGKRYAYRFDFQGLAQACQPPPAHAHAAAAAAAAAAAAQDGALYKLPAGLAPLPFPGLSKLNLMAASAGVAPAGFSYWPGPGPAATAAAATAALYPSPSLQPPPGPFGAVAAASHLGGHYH
Summary of the method: as §1

ETV5 = ETV5 (Homo sapiens, UniProt P41161 1-510); conditions: protein: recombinant; tags: N-terminal GST; dsDNA, one strand shown
ETV5, sequence (P41161 whole entry): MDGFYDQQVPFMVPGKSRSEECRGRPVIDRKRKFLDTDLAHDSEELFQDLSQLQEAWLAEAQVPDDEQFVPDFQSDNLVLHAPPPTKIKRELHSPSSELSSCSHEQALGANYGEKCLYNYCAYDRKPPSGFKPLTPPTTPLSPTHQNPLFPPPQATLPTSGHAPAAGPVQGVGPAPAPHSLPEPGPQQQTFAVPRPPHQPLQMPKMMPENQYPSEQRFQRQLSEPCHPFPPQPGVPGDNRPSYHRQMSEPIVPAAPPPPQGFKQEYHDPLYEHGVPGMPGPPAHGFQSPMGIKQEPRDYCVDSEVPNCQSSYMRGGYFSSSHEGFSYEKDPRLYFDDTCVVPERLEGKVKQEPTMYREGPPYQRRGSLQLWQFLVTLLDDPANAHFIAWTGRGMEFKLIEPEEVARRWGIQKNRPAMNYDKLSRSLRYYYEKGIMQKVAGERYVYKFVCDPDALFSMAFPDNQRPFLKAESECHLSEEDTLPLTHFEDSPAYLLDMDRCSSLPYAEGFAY
Summary of the method: as §1

HSF1 = HSF1 (Homo sapiens, UniProt Q00613 1-529); conditions: protein: recombinant; tags: N-terminal GST; chain copies: 3; dsDNA, one strand shown
HSF1, sequence (Q00613 whole entry): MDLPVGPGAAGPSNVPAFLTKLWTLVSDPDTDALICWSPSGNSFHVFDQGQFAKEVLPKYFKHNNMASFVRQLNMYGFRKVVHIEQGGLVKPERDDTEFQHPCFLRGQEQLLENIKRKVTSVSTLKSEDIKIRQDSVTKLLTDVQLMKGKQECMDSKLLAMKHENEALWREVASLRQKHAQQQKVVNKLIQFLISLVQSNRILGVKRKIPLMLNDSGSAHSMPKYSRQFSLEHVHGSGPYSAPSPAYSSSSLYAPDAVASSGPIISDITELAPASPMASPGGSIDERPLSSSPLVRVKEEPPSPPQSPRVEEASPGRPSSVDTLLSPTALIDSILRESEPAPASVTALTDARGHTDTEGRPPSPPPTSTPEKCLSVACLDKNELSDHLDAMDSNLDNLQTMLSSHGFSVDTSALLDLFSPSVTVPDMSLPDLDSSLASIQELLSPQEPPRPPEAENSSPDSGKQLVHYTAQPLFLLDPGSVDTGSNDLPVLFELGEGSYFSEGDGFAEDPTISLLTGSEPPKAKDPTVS
Summary of the method: as §1

SPIC = target: T8, SPIC (Homo sapiens, UniProt Q8N5J4 1-248); conditions: protein: recombinant; tags: N-terminal GST; dsDNA, one strand shown
T8 sequence: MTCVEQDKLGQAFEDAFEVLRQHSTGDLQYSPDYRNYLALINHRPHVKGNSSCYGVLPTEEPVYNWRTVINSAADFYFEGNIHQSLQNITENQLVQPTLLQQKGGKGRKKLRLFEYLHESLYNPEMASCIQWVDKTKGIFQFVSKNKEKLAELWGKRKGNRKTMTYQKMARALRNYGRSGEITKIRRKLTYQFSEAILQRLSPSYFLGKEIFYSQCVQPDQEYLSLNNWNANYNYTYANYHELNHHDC
Summary of the method: as §1

ELF4 = ELF4 (Homo sapiens, UniProt Q99607 1-663); conditions: protein: recombinant; tags: N-terminal GST; dsDNA, one strand shown
ELF4, sequence (Q99607 whole entry): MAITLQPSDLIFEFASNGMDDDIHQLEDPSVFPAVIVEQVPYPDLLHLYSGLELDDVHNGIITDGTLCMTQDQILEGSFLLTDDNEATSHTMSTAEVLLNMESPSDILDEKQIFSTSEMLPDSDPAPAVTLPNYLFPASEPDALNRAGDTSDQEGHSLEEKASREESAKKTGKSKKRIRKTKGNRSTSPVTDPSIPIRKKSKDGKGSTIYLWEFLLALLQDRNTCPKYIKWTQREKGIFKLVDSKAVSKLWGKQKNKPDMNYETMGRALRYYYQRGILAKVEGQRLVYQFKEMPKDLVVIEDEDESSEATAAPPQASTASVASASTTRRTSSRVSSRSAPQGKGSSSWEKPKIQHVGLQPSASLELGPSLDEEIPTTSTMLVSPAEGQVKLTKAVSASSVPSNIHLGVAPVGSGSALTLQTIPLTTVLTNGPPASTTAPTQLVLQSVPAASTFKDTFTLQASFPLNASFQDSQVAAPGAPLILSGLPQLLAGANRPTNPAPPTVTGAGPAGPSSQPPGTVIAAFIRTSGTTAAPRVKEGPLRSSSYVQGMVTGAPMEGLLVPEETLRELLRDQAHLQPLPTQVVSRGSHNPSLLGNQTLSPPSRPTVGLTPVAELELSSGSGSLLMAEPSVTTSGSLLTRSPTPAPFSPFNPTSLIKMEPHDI
Summary of the method: as §1

ELK4 = target: T9, ELK4 (Homo sapiens, UniProt P28324-2 1-405); conditions: protein: recombinant; tags: N-terminal GST; dsDNA, one strand shown
T9 sequence: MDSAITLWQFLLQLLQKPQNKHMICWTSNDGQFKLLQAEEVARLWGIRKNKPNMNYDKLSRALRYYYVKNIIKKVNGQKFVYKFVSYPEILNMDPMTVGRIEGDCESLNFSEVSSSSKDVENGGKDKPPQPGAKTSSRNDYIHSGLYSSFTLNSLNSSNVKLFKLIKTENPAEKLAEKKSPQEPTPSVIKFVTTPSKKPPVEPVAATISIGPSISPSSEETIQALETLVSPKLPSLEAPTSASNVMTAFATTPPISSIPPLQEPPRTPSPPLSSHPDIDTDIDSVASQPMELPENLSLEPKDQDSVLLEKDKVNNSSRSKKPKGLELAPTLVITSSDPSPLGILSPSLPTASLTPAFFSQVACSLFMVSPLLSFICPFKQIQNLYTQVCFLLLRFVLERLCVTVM
Summary of the method: as §1

ELF3 = target: T10, ELF3 (Homo sapiens, UniProt P78545 1-371); conditions: protein: recombinant; tags: N-terminal GST; dsDNA, one strand shown
T10 sequence: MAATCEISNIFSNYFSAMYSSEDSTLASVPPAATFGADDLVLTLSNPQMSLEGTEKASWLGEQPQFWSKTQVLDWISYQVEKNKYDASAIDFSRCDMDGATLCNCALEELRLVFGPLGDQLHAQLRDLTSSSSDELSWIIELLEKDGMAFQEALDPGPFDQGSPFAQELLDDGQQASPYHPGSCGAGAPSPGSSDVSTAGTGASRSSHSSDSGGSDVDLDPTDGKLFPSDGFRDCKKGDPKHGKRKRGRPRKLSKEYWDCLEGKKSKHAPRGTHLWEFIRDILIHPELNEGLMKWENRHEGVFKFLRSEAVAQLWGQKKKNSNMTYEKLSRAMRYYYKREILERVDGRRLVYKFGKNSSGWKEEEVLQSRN
Summary of the method: as §1

CRX = CRX (Homo sapiens, UniProt O43186 1-299); conditions: protein: recombinant; tags: N-terminal GST; dsDNA, one strand shown
CRX, sequence (O43186 whole entry): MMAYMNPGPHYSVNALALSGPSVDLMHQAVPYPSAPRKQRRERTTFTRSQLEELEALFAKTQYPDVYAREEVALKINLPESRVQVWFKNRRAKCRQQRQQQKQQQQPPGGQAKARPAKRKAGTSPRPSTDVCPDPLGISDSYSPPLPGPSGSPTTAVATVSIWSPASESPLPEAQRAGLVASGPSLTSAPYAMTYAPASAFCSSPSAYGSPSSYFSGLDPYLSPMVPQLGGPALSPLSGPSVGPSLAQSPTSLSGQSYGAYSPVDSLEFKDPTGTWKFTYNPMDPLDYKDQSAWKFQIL
Summary of the method: as §1

ETV1 = ETV1 (Homo sapiens, UniProt P50549 1-477); conditions: protein: recombinant; tags: N-terminal GST; dsDNA, one strand shown
ETV1, sequence (P50549 whole entry): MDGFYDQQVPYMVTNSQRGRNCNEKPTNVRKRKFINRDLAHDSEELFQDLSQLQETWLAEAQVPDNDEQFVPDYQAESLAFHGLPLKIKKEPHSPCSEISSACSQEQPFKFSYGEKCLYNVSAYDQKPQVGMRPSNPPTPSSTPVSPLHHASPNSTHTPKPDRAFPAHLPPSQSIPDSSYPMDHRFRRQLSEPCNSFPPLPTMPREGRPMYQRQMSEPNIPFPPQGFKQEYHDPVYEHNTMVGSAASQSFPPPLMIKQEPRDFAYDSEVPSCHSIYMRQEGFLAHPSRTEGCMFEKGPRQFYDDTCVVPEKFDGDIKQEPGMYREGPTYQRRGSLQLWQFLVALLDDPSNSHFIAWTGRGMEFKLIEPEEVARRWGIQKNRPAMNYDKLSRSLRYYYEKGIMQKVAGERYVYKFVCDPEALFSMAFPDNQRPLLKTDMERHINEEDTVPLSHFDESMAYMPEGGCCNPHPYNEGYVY
Summary of the method: as §1

TGCTTA
binding signal (FLI1): 1.04 fold enrichment (6-mer frequency, TF over GST control) | binding signal (ELK1): 1.06 fold enrichment (6-mer frequency, TF over GST control) | binding signal (GABPA): 1.21 fold enrichment (6-mer frequency, TF over GST control) | binding signal (ERG): 1.15 fold enrichment (6-mer frequency, TF over GST control) | binding signal (ELF1): 1.13 fold enrichment (6-mer frequency, TF over GST control) | binding signal (EHF): 1.08 fold enrichment (6-mer frequency, TF over GST control) | binding signal (SPIB): 1.06 fold enrichment (6-mer frequency, TF over GST control) | binding signal (ELK3): 1 fold enrichment (6-mer frequency, TF over GST control) | binding signal (FEV): 1.03 fold enrichment (6-mer frequency, TF over GST control) | binding signal (ETV5): 1.09 fold enrichment (6-mer frequency, TF over GST control) | binding signal (HSF1): 1.33 fold enrichment (6-mer frequency, TF over GST control) | binding signal (SPIC): 1.32 fold enrichment (6-mer frequency, TF over GST control) | binding signal (ELF4): 1.11 fold enrichment (6-mer frequency, TF over GST control) | binding signal (ELK4): 1.04 fold enrichment (6-mer frequency, TF over GST control) | binding signal (ELF3): 1.09 fold enrichment (6-mer frequency, TF over GST control) | binding signal (CRX): 1.78 fold enrichment (6-mer frequency, TF over GST control) | binding signal (ETV1): 1.11 fold enrichment (6-mer frequency, TF over GST control)
